# Eya2 phos inh – inhibitors of human Eya2 phosphatase activity | recombinant Eya2, OMFP fluorescence dephosphorylation (OMFP is methylfluorescein phosphate) | Potency, µM (titrated, usually from 76.9 µM), inactives show at the top dose activity, negative = inhibition, usual class: inhibitors | hit rate 0.006% among 330,000 | AID 488837; further: potency means the concentration at half of the fitted maximal effect
#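 Eya2 (0.2 uM) preincubated 10 min at ambient with compound, then OMFP substrate added at 50 uM; 10 min reaction in 50 mM HEPES pH 7.5, 50 mM NaCl, 5 uM MgCl2, 0.05% BSA, 1 mM DTT. Fluorescence read at Ex 485/Em 525 nm.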
# CtBP-E1A inh – blocks the CtBP interaction with E1A; hit rate 0.49% among 340,000; AlphaScreen GST-E1A/His-CtBP binding, 1536-well; stronger effect = lower value; AID 651724; activity change, % (concentration not given with the values); in the data active means activity change below about -65%; inconclusive means mostly about -30% to -63%
#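 In 5 uL wells, 23 nL compound meets equimolar GST-E1A and His-CtBP (5X stock 125 nM each) for 2 h, 37 °C. Beads (5X, 50 ug/mL) then 1 h, 37 °C, dark.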
# B2AR arrestin – recruits beta-arrestin to the human beta2-adrenergic receptor; P07550; beta-arrestin recruitment to beta2AR, cell-based reporter; Potency, µM (series often up to 46.1 µM), for the others: at the highest dose activation, most hits filed as activators; hit rate 0.02% among 330,000; AID 492947;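 further: potency means the concentration at half of the fitted maximal effect; 0% = DMSO controls and full agonism = EC100 isoproterenol or metaproterenol; nearly all actives have a fitted effect of over 65% in size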
# Six1-Eya2 blk – Six1/Eya2 interaction inhibition; AlphaScreen GST-Six1/His-Eya2 binding, biochemical; stronger effect = lower value; activity change, % (test concentration not listed); hit rate 0.56% among 360,000; AID 651725; in the data active means activity change below about -65%; inconclusive means mostly about -30% to -63%
# Target sequence (O00167 whole entry, looked up): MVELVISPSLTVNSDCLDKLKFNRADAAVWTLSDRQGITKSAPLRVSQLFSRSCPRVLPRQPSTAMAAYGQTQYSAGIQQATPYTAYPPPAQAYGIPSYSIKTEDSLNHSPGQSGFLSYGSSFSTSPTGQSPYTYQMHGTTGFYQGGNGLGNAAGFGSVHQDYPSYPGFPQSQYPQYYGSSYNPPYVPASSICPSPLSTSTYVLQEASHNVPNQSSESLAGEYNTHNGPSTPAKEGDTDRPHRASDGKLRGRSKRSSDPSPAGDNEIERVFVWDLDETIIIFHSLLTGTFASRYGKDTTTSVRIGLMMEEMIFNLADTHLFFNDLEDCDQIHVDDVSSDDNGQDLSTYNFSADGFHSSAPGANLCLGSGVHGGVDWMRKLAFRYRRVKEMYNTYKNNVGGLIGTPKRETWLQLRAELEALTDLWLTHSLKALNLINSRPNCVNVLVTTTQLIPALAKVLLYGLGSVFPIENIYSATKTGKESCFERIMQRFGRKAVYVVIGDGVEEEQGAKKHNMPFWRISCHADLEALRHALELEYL
# Target sequence (Q15475 whole entry, looked up): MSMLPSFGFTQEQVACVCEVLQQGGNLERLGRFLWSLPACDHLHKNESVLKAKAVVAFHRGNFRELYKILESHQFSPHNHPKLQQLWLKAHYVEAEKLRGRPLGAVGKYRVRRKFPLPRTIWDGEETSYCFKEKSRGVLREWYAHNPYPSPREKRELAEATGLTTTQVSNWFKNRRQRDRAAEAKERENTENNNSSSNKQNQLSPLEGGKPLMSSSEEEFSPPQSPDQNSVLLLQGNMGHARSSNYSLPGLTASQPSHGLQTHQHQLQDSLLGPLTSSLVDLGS
#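 GST-Six1 + His-Eya2 (5X stock: 250/500 nM); Tris pH 8.0, 300 mM NaCl, 0.05% BSA, 0.02% Tween 20; GSH donor/Ni acceptor beads; 1 h 37 °C dark; AlphaScreen readout.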
# L3MBTL1 inh – inhibitors of human L3MBTL1; AlphaScreen L3MBTL1–H3K9me1 peptide binding; Potency, µM (top dose mostly 57.1 µM), without a hit: at the top dose activity, negative = inhibition, usual class: inhibitors; hit rate 0.66% among 230,000; AID 485360; further: potency means the concentration at half of the fitted maximal effect; nearly all actives have a fitted effect of over 60% in size
#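 Displacement of a biotinylated histone H3(1-15) peptide monomethylated at Lys9 (75 nM) from L3MBTL1 (50 nM) was measured by AlphaScreen after a 30 min room-temperature compound incubation; cefsulodin titration served as intraplate control.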
# * hit, by the source's call; ? = inconclusive; . = no result shown. Rows were chosen to be rich in hits. Some 0.9% of all compounds tested hit in one or more screens of this group. Unless noted, the call rests on the fitted dose curve; in most records, active means well fitted curve in the direction sought with a large enough effect; inconclusive means small, poorly fitted or top-dose-only effect, or another doubt; inactive means no such curve, though single readings can be large; an effect the other way counts as inactive or inconclusive. Unless noted, on the % scale 0 is the no-effect control and ±100 the full control effect.
SMILES,Eya2 phos inh,CtBP-E1A inh,B2AR arrestin,Six1-Eya2 blk,L3MBTL1 inh
CCOc1cccc(-c2nnc3sc(-c4cc(OC)c(OC)cc4OC)nn23)c1,-5%,.,0%,.,7%
CCOC(=O)N1CCC(NC(=O)CS(=O)Cc2nc(-c3ccccc3C)oc2C)CC1 (stereo unspecified),3%,2,0%,0,.
COC(=O)C[C@H]1C=C[C@H](NC(=O)Nc2ccccc2OC)[C@@H](CO)O1,.,-23,.,14,.
COc1ccc(C(CCNCc2ccc(OC(C)C)cc2)C(C)C)cc1 (stereo unspecified),-22%,8,4%,4,-4%
Cc1cc(F)c(F)c(C(=O)N2CCOCC2)c1Cl,5%,3,0%,-92*,2%
COc1ccc(NC(=O)CCC(=O)OCc2ccc([N+](=O)[O-])cc2)cc1,-3%,-18,-1%,-8,?
COc1ccc(CNc2ncnc3c2[nH]c2cc(OC)c(OC)cc23)cc1,-13%,?,0%,?,-3%
Cc1ccc(OC(C)C(=O)N(C)Cc2ccccc2)c([N+](=O)[O-])n1 (stereo unspecified),16%,9,-1%,2,.
C[C@H](NC(=O)c1nc[nH]c1C(=O)N(C)CCO)c1ccccc1,.,0,.,-17,.
Oc1c(N=Nc2ccccn2)ccc2ccccc12,-7%,-95*,0%,-97*,11µM*
COc1ccc(Br)cc1/C=N/NC(=O)c1cccnc1,2%,0,0%,9,4%
Cc1[nH]nc2c(=S)[nH]c(=O)[nH]c12,.,14,.,6,.
O=C(CSc1nc2ccccc2c(=O)n1-c1ccc(F)cc1)Nc1cc(S(=O)(=O)N2CCOCC2)ccc1Cl,-3%,-3,16µM*,-12,-2%
COc1cc2c(cc1OC)-c1cc(Nc3ccccc3)nc(=O)n1CC2,-14%,1,-1%,-76*,.
O=C(O)CCCCCNS(=O)(=O)c1cccc2c1C(=O)c1ccccc1C2=O,-9%,0,-2%,-76*,33%
Oc1ccccc1/C=N/Nc1nn[nH]n1,-6%,.,-1%,-91*,-21%
COc1ccc2nc(SCC(=O)C(C)(C)C)[nH]c2c1,-19%,.,-1%,-1,2%
CC(C)(C)C(=O)Nc1cc2c3c(c1)CCN3C(=O)CC2,-13%,10,0%,3,.
O=C(C[C@@H]1C/C=C\CC[C@@H](Cc2ccc(F)cc2)C(=O)OC[C@@H](Cc2ccccc2)NC1=O)NCCO,3%,4,-1%,5,5%
CCOc1cccc(/C=N/NC(=O)c2cc(C3CC3)[nH]n2)c1O,14%,.,0%,-86*,.
N#CC1=C(N)Oc2c(ccc3cccnc23)C1c1cccnc1 (stereo unspecified),-9%,-92*,0%,-91*,-21%
COc1cc2[nH]c(=S)nc(NCc3ccccn3)c2cc1OC,-12%,?,0%,-70*,.
CCn1c(C)nc2cc(C(=O)N/N=C/c3cccc(OC)c3O)ccc21,-21%,-93*,0%,-80*,-28%
CCOc1ccc(S(=O)(=O)Nc2cc(SCC(=O)O)c(O)c3ccccc23)cc1,-13%,.,0%,-13,?
Oc1ccc(CN2CCCc3ccccc32)c2cccnc12,3%,0,0%,-93*,28µM*
SMILES,Eya2 phos inh,CtBP-E1A inh,B2AR arrestin,Six1-Eya2 blk,L3MBTL1 inh
COc1cc(/C=N/NC(=O)c2sc(N)c(C#N)c2C)cc(Br)c1O,-18%,-77*,0%,-67*,0%
Cc1nnc(SCC2=C(C(=O)O)N3C(=O)C(NC(=O)Cn4nc(C(F)F)cc4C)C3SC2)s1 (stereo unspecified),-1%,.,0%,-7,?
O=C(c1ccc(=O)oc1)N1CCOCC1,-28%,-11,0%,?,4.5µM*
CCn1c(=O)n(CC)c2cc(N3CCCC3)c(NC(=O)c3ccccc3F)cc21,-20%,1,0%,0,.
COc1cc(N/N=C/c2ccccc2O)ncn1,1%,-96*,0%,-88*,?
COc1ccc(NC(=O)c2c(NC(=O)CNCc3ccco3)sc3c2CCC3)cc1,-2%,-9,-1%,-2,7%
CC(C)CCCCCCCCCCCCC(=O)NCC(=O)NC1C(C)OC(Nc2ncnc3nc[nH]c23)C(O)C1O (stereo unspecified),.,-3,.,10,.
CCOc1ccc(/C=N/NC(=O)C(=O)N2CCCCCC2)c2ccccc12,-1%,-6,0%,-6,.
CCOC(=O)C1CCN(C2=C(NS(=O)(=O)c3ccc(Br)cc3)C(=O)c3ccccc3C2=O)CC1,-3%,.,0%,-80*,.
Cc1ccc(C)c(S(=O)(=O)N(C)c2ccc(OC(=O)C3CCN(C(=O)Nc4ccccc4)CC3)cc2)c1,.,1,.,0,.
Cc1cccc(NC(=S)c2nc3ccccc3s2)c1,-2%,-81*,-2%,-75*,?
O=[N+]([O-])c1ccccc1OCCNCc1ccccc1,8%,.,0%,-4,1%
CN1CCN(S(=O)(=O)c2ccc(NC(=O)Cc3cccs3)cc2)CC1,10%,-1,0%,-5,.
Oc1ccc(N=Nc2ccc3c(c2)OCCO3)c2ncccc12,-13%,.,-1%,-76*,?
S=C(Nc1ccccc1)Nc1nc2ccccc2n1CCOc1ccccc1,22%,-24,1%,-26,10µM*
COc1cccc(/C=N/Nc2ccnc(=O)[nH]2)c1O,?,-92*,0%,-76*,.
COC(=O)N=Nc1c(O)[nH]c2ccc(Br)cc12,-1%,-12,0%,-18,6%
COc1ccc(C2=Nn3c(nnc3-c3ccco3)SC2)cc1OC,13%,-87*,-1%,-71*,26%
CC1=NN(C(N)=S)C(=O)C1N=Nc1cccc(C)c1 (stereo unspecified),-1%,-1,1.3µM*,-3,.
NCC1OC(O[C@H]2[C@H](O)[C@@H](OC3C(O)C(N)CC(N)C3OC3OC(CO)C(O)C(O)C3N)O[C@@H]2CO)C(N)C(O)C1O (stereo partly specified),-6%,.,.,.,.
O=S(=O)(Nc1cccc(-c2cn3cccnc3n2)c1)c1ccccc1,3%,-21,0%,-83*,31%
Cc1ccnc2c1ccc1cccnc12,-19%,-92*,0%,-81*,3.5µM*
CC1=NN(C(N)=S)C(=O)C1N=Nc1ccc(O)cc1 (stereo unspecified),-5%,.,0%,?,-5%
Cc1ccc(N=Nc2c(O)[nH]c3ccc(F)cc23)cc1,8%,0,0%,-5,-7%
O=C(N/N=C\c1ccccn1)c1ccccc1O,1%,?,0%,?,.
O=C(NNc1c2ccccc2nc2ccccc12)c1ccccc1Cl,13%,-14,-2%,-25,-2%
COc1ccc(OC)c(C(O)c2ncc(-c3ccc(C(F)(F)F)cc3)[nH]2)c1 (stereo unspecified),.,-11,.,-18,.
O=C(O)c1ccccc1-c1ccc(/C=c2\sc3nc4cc(Br)cnc4n3c2=O)o1,24%,?,0%,-81*,13µM*
Nc1ncnc2oc(-c3ccco3)c(-c3ccco3)c12,5%,?,0%,?,25µM*

# High-throughput results (PubChem)
